# Data: article PMC5540273 (PLoS ONE, 2017)
# “And” between values parts separate entries of the source, which are not always exact repeats. Identical values can stand only once. Like-named read-outs stand apart in the source and are kept apart here.
# Legend:
# [1] = system: NEK6; conditions: concentration: 1 μM, replicates: in singlicate; n = 1
# [2] = system: NEK7; conditions: concentration: 1 μM, replicates: in singlicate, n = 1
# [3] = system: NEK9; conditions: concentration: 1 μM, replicates: in singlicate, n = 1
# [4] = system: T1, NIK; conditions: concentration: 1 μM, replicates: in singlicate, n = 1
# T1 construct: gene MAP3K14
# [5] = system: T2, NIM1; conditions: concentration: 1 μM, replicates: in singlicate, n = 1
# T2 construct: gene MGC42105
# [6] = system: NLK; conditions: concentration: 1 μM, replicates: in singlicate, n = 1
# [7] = system: T3, OSR1; conditions: concentration: 1 μM, replicates: in singlicate; n = 1
# T3 construct: gene OXSR1
# [8] = system: PAK1; conditions: concentration: 1 μM, replicates: in singlicate, n = 1
# [9] = system: PAK2; conditions: concentration: 1 μM, replicates: in singlicate, n = 1
# [10] = system: PAK3; conditions: concentration: 1 μM, replicates: in singlicate, n = 1
# [11] = system: PAK4; conditions: concentration: 1 μM, replicates: in singlicate, n = 1
# [12] = system: PAK6; conditions: concentration: 1 μM, replicates: in singlicate, n = 1
# [13] = system: PAK7; conditions: concentration: 1 μM, replicates: in singlicate; n = 1
# [14] = system: T4, PCTK1; conditions: concentration: 1 μM, replicates: in singlicate; n = 1
# T4 construct: gene CDK16
# [15] = system: T5, PCTK2; conditions: concentration: 1 μM, replicates: in singlicate, n = 1
# T5 construct: gene CDK17
# [16] = system: T6, PCTK3; conditions: concentration: 1 μM, replicates: in singlicate, n = 1
# T6 construct: gene CDK18
# [17] = system: PDGFRA; conditions: concentration: 1 μM, replicates: in singlicate, n = 1
# [18] = system: PDGFRB; conditions: concentration: 1 μM, replicates: in singlicate, n = 1
# [19] = system: PDPK1; conditions: concentration: 1 μM, replicates: in singlicate, n = 1
# [20] = system: PFTAIRE2; conditions: concentration: 1 μM, replicates: in singlicate, n = 1
# 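Further: KINOMEscan kinase panel screen.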
smiles,measurement,setting,value
Cc1ccc(C(=O)NCC(N)=O)cc1-n1c(C)cc(OCc2ccc(F)cc2F)c(Br)c1=O,%Inh,[1],4%
same,%Inh,[2],12%
same,%Inh,[3],4%
same,%Inh,[4],0%
same,%Inh,[5],0%
same,%Inh,[6],14%
same,%Inh,[7],0%
same,%Inh,[8],16%
same,%Inh,[9],14%
same,%Inh,[10],37%
same,%Inh,[11],13%
same,%Inh,[12],12%
same,%Inh,[13],5%
same,%Inh,[14],0%
same,%Inh,[15],2%
same,%Inh,[16],22%
same,%Inh,[17],0%
same,%Inh,[18],9%
same,%Inh,[19],15%
same,%Inh,[20],10%
[2H]C([2H])(c1cccc(C(F)(F)F)c1C)n1ccn2c(=O)nc(N3CCOCC3)cc12 [GSK2336394],%Inh,[1],0%
same,%Inh,[2],0%
same,%Inh,[3],53%
same,%Inh,[4],0%
same,%Inh,[5],13%
same,%Inh,[6],0%
same,%Inh,[7],9%
same,%Inh,[8],0%
same,%Inh,[9],12%
same,%Inh,[10],13%
same,%Inh,[11],0%
same,%Inh,[12],0%
same,%Inh,[13],0%
same,%Inh,[14],4%
same,%Inh,[15],0%
same,%Inh,[16],11%
same,%Inh,[17],0%
same,%Inh,[18],15%
same,%Inh,[19],0%
same,%Inh,[20],0%
Cl.Nc1ncnc2occ(-c3ccc(NC(=O)Nc4cc(C(F)(F)F)ccc4F)cc3)c12 [SB-707548],%Inh,[1],0%
same,%Inh,[2],0%
same,%Inh,[3],76%
same,%Inh,[4],36%
same,%Inh,[5],28%
same,%Inh,[6],26%
same,%Inh,[7],3%
same,%Inh,[8],24%
same,%Inh,[9],30%
same,%Inh,[10],15%
same,%Inh,[11],9%
same,%Inh,[12],6%
same,%Inh,[13],26%
same,%Inh,[14],11%
same,%Inh,[15],80%
same,%Inh,[16],67%
same,%Inh,[17],99.8%
same,%Inh,[18],100%
same,%Inh,[19],33%
same,%Inh,[20],68%
Cl.Cl.Cl.Fc1ccc(-c2ncn(C3CCNCC3)c2-c2ccnc(Nc3ccccc3)n2)cc1 [SB-238039],%Inh,[1],0%
same,%Inh,[2]; 1 µM,0% and 24%
same,%Inh,[3]; 1 µM,0% and 19%
same,%Inh,[4]; 1 µM,5% and 12%
same,%Inh,[5]; 1 µM,35% and 19%
same,%Inh,[6]; 1 µM,90.5% and 89%
same,%Inh,[7],14%
same,%Inh,[8]; 1 µM,16% and 0%
same,%Inh,[9]; 1 µM,51% and 14%
same,%Inh,[10]; 1 µM,43% and 50%
same,%Inh,[11]; 1 µM,9% and 12%
same,%Inh,[12]; 1 µM,0% and 11%
same,%Inh,[13],10%
same,%Inh,[14],0%
same,%Inh,[15]; 1 µM,0% and 4%
same,%Inh,[16]; 1 µM,0% and 6%
same,%Inh,[17]; 1 µM,0% and 26%
same,%Inh,[18]; 1 µM,52% and 13%
same,%Inh,[19]; 1 µM,6% and 0%
same,%Inh,[20]; 1 µM,0% and 21%
COc1cc2c(cc1OC[C@@H](O)CO)ncc1c3ccc(C#N)cc3[nH]c21,%Inh,[1],0%
same,%Inh,[2],0%
same,%Inh,[3],0%
same,%Inh,[4],60%
same,%Inh,[5],30%
same,%Inh,[6],0%
same,%Inh,[7],0%
same,%Inh,[8],0%
same,%Inh,[9],0%
same,%Inh,[10],0%
same,%Inh,[11],0%
same,%Inh,[12],0%
same,%Inh,[13],11%
same,%Inh,[14],0%
same,%Inh,[15],0%
same,%Inh,[16],0%
same,%Inh,[17],99.2%
same,%Inh,[18],91.4%
same,%Inh,[19],8%
same,%Inh,[20],6%
O=C(NOCC1CC1)c1ccc(F)c(F)c1Nc1ccc(I)cc1Cl,%Inh,[1],0%
same,%Inh,[2],0%
same,%Inh,[3],0%
same,%Inh,[4],0%
same,%Inh,[5],0%
same,%Inh,[6],0%
same,%Inh,[7],0%
same,%Inh,[8],0%
same,%Inh,[9],0%
same,%Inh,[10],0%
same,%Inh,[11],0%
same,%Inh,[12],0%
same,%Inh,[13],3%
same,%Inh,[14],0%
same,%Inh,[15],0%
same,%Inh,[16],1%
same,%Inh,[17],0%
same,%Inh,[18],8%
same,%Inh,[19],0%
same,%Inh,[20],0%
COc1cc2ncn(-c3cc(OCc4sccc4Cl)c(C(N)=O)s3)c2cc1OC [GSK448459],%Inh,[1],0%
same,%Inh,[2],0%
same,%Inh,[3],0%
same,%Inh,[4],22%
same,%Inh,[5],30%
same,%Inh,[6],0%
same,%Inh,[7],11%
same,%Inh,[8],17%
same,%Inh,[9],10%
same,%Inh,[10],20%
same,%Inh,[11],0%
same,%Inh,[12],6%
same,%Inh,[13],0%
same,%Inh,[14],4%
same,%Inh,[15],0%
same,%Inh,[16],13%
same,%Inh,[17],25%
same,%Inh,[18],76%
same,%Inh,[19],0%
same,%Inh,[20],0%
O=C1Cc2cc(Nc3nc(NCc4cccc(S(=O)(=O)C(F)(F)F)c4)ncc3C(F)(F)F)ccc2N1,%Inh,[1],14%
same,%Inh,[2],0%
same,%Inh,[3],0%
same,%Inh,[4],4%
same,%Inh,[5],26%
same,%Inh,[6],4%
same,%Inh,[7],4%
same,%Inh,[8],0%
same,%Inh,[9],0%
same,%Inh,[10],1%
same,%Inh,[11],100%
same,%Inh,[12],0%
same,%Inh,[13],0%
same,%Inh,[14],19%
same,%Inh,[15],0%
same,%Inh,[16],1%
same,%Inh,[17],0%
same,%Inh,[18],16%
same,%Inh,[19],0%
same,%Inh,[20],0%
O=c1cc(N2CCOCC2)nc2n(Cc3cccc(C(F)(F)F)c3)ccn12 [GSK2297543],%Inh,[1],0%
same,%Inh,[2],0%
same,%Inh,[3],18%
same,%Inh,[4],25%
same,%Inh,[5],14%
same,%Inh,[6],32%
same,%Inh,[7],5%
same,%Inh,[8],6%
same,%Inh,[9],14%
same,%Inh,[10],14%
same,%Inh,[11],0%
same,%Inh,[12],0%
same,%Inh,[13],0%
same,%Inh,[14],6%
same,%Inh,[15],0%
same,%Inh,[16],1%
same,%Inh,[17],11%
same,%Inh,[18],22%
same,%Inh,[19],0%
same,%Inh,[20],17%
Fc1ccc(-c2ncn(CCCN3CCOCC3)c2-c2cccnc2)cc1 [SB-211743],%Inh,[1],0%
same,%Inh,[2],0%
same,%Inh,[3],0%
same,%Inh,[4],41%
same,%Inh,[5],0%
same,%Inh,[6],3%
same,%Inh,[7],0%
same,%Inh,[8],15%
same,%Inh,[9],23%
same,%Inh,[10],0%
same,%Inh,[11],7%
same,%Inh,[12],0%
same,%Inh,[13],0%
same,%Inh,[14],0%
same,%Inh,[15],0%
same,%Inh,[16],0%
same,%Inh,[17],0%
same,%Inh,[18],0%
same,%Inh,[19],1%
same,%Inh,[20],0%
